Experimental data: PubChem BioAssay (NCI)
The panel holds about 79,000 compounds, 15% with a hit somewhere; the sample as a whole holds those more often. A number with no mark means an inactive call. The source made the active and inactive calls. Rule as the data show it: active = growth inhibition above about 70%; inactive = the rest.

Assays:
[1] = NCI Yeast Anticancer Drug Screen. Data for the rad50 strain (AID 155);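 also: 0% = growth of vehicle-only cultures of the same strain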; details: S. cerevisiae rad50 strain growth inhibition, stronger effect = higher value
In short: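 Inhibition values express reduced yeast growth in compound-treated cultures relative to vehicle-treated controls.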

[2] = NCI Yeast Anticancer Drug Screen. Data for the mec2-1 strain (AID 157); details: S. cerevisiae mec2-1 strain, stronger effect = higher value
In short: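 Mutant yeast (mec2-1) grown with compound; growth inhibition relative to vehicle control reported.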

[3] = NCI Yeast Anticancer Drug Screen. Data for the sgs1 mgt1 strain (AID 161);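 also: 0% = growth of cultures given vehicle only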; details: S. cerevisiae sgs1 mgt1 strain, stronger effect = higher value
In short: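 Yeast cells carrying a defined DNA-repair defect were exposed to test compounds. Growth inhibition was measured relative to vehicle-treated controls.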

[4] = NCI Yeast Anticancer Drug Screen. Data for the cln2 rad14 strain (AID 165);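 also: 0% = growth equal to vehicle treated cultures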; details: S. cerevisiae cln2 rad14 strain, stronger effect = higher value
In short: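 Readout is yeast growth inhibition versus vehicle-treated controls, using a strain with cln2 and rad14 alterations exposed to compound.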

[5] = NCI Yeast Anticancer Drug Screen. Data for the bub3 strain (AID 167); details: S. cerevisiae bub3 mutant strain, stronger effect = higher value
In short: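 Steps: expose the mutant yeast strain to compound; grow alongside vehicle-treated cultures; measure growth; express inhibition against the vehicle cultures.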

[6] = NCI Yeast Anticancer Drug Screen. Data for the mlh1 rad18 strain (AID 175); details: S. cerevisiae mlh1 rad18 strain growth inhibition, stronger effect = higher value
In short: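 Genetically defined yeast (DNA repair-deficient) exposed to compounds; growth inhibition determined relative to vehicle.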

[7] = at 5.0 µM (retest, dose inferred, filed as 0.5)
[8] = at 50.0 µM (retest, dose inferred, filed as 5.0)

Row | Compound | growth inhibition [1, 7] | growth inhibition [1, 8] | growth inhibition ([1]; at 50.0 µM) | growth inhibition [2, 7] [%] | growth inhibition [2, 8] | growth inhibition ([2]; at 50.0 µM) | growth inhibition [3, 7] | growth inhibition [3, 8] | growth inhibition ([3]; at 50.0 µM) | growth inhibition [4, 7] | growth inhibition [4, 8] | growth inhibition ([4]; at 50.0 µM) | growth inhibition [5, 7] | growth inhibition [5, 8] | growth inhibition ([5]; at 50.0 µM) | growth inhibition [6, 7] | growth inhibition [6, 8] | growth inhibition ([6]; at 50.0 µM)
1 | NNC(=O)NN=C(c1ccccc1)c1ccccc1 | 0% | 16% | 1.5% | -2 | 1% | -13.2% | -3% | 0% | 11.4% | 0% | -12% | -26.5% | -4% | -1% | 3.95% | -11% | 1% | 33.1%
2 | CCC(=O)c1ccc2ccc3ccccc3c2c1 | 6% | 60% | 62.5% | 8 | 34% | 26.4% | 4% | 72% (active) | 65.2% | 4% | 45% | -7.25% | 12% | 87% (active) | 68.8% | 5% | 64% | 50.9%
3 | CC/C(=N\NS(=O)(=O)c1ccc(C)cc1)c1cccc(OC)c1 | 34% | 47% | 69.6% | 12 | 37% | 40.6% | 50% | 90% (active) | 88.8% (active) | 37% | 78% (active) | 51.2% | 43% | 86% (active) | 36.6% | 36% | 87% (active) | 92.2% (active)
4 | CCC[CH2][Sn]([CH2]CCC)([O]C(=O)c1c(F)cccc1F)[O]C(=O)c1c(F)cccc1F | 80% (active) | 80% (active) | 88.8% (active) | 66 | 66% | 89.7% (active) | 80% (active) | 80% (active) | 87.3% (active) | 70% (active) | 70% (active) | 86.9% (active) | 72% (active) | 72% (active) | 83.6% (active) | 73% (active) | 73% (active) | 84% (active)
5 | Cc1ccc(NC(=O)CSC(N)=O)cc1 | 4% | 92% (active) | 97.5% (active) | 4 | 96% (active) | 98.5% (active) | 3% | 94% (active) | 99.1% (active) | 2% | 94% (active) | 97.5% (active) | 4% | 96% (active) | 97.8% (active) | 2% | 94% (active) | 97.7% (active)
6 | Cc1ccccc1[P+](C)(c1ccccc1C)c1ccccc1C | 56% | 85% (active) | 81% (active) | 18 | 78% (active) | 69.7% | 31% | 89% (active) | 82.2% (active) | 2% | 48% | 29.1% | 27% | 85% (active) | 82.8% (active) | 34% | 84% (active) | 71.8% (active)
7 | O=[N+]([O-])c1ccc(C2=CSc3ccccc3N2)cc1 | -17% | 6% | 49.7% | -30 | -5% | 59.4% | -11% | -7% | 58% | 11% | 25% | 22.9% | -16% | 19% | 73.4% (active) | -43% | 31% | 58.2%
8 | CCN(CC)CCOc1ccc(/C=C(\C#N)c2ccc(OC)cc2)cc1 | 24% | 83% (active) | 74.5% (active) | 17 | 96% (active) | 62.5% | 40% | 97% (active) | 85.9% (active) | 34% | 90% (active) | 82.8% (active) | 44% | 95% (active) | 68.5% | 24% | 84% (active) | 75.8% (active)
9 | CCN(CC)CCOC(=O)c1ccc(N=Nc2cc(Cl)c(C)cc2O)cc1 | 26% | 98% (active) | 99.3% (active) | 29 | 99% (active) | 99.2% (active) | 55% | 99% (active) | 95.2% (active) | 13% | 98% (active) | 99% (active) | 58% | 99% (active) | 99.1% (active) | 28% | 99% (active) | 99.1% (active)
10 | CN1c2ccccc2C(C)(C)C12C=Cc1cc(O)ccc1O2 (stereo not given) | 20% | 31% | 70.8% (active) | 9 | 10% | 47.6% | 8% | 38% | 61.9% | 14% | 23% | 35.6% | -4% | 51% | 52.4% | -15% | 33% | 54.1%
